Reference: PubChem BioAssay (NCATS)
Records with an inconclusive call do not appear. The source made the active and inactive calls. Calls come from the whole dose curve; as a rule, active = well fitted curve in the direction sought with a large enough effect; inconclusive = small, poorly fitted or top-dose-only effect, or another doubt; inactive = no such curve, though single readings can be large; an effect the other way counts as inactive or inconclusive.

Columns and labels:
[1] = NS1 protein of Zika virus - qHTS assay to identify small molecule inhibitors in human HEK 293 cells (AID 1347053);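 note: series mostly up to about 46 µM; plate controls were infected untreated cells for no effect and uninfected cells for full effect; nearly all actives have a fitted effect of over 55% in size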
Procedure, shortened: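 Compound-treated (1 h pre-infection) HEK 293 cells infected with ZIKV MR766, MOI = 0.5; after 24 h at 37 C, NS1 read by TR-FRET; data normalized to uninfected and infected controls.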

[2] = qHTS of pediatric cancer cell lines to identify multiple opportunities for drug repurposing: Primary screen for TC32 cells (AID 1347089); note: % is set by controls: 0 for no effect and ±100 for the full control effect; nearly all actives have a fitted effect of over 60% in size
Procedure, shortened: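 qHTS, TC32, 48 h drug treatment, CellTiter-Glo luminescence as a proxy for metabolically active cells; primary top concentration 46 µM (MIPE 11-pt, NPC 8-pt); confirmatory 11-pt.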

[3] = qHTS of pediatric cancer cell lines to identify multiple opportunities for drug repurposing: Primary screen for DAOY cells (AID 1347090);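 note: series mostly up to about 46 µM; plate controls were DMSO for no effect and bortezomib for full effect; nearly all actives have a fitted effect of over 55% in size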
Procedure, shortened: (§1)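 Cell viability, CellTiter-Glo luminescence; 500-1,000 cells/well, 8- or 11-point titration, 48 h compound exposure at 37 degrees C, 5% CO2. Controls: DMSO neutral, bortezomib 2.3 µM final as positive.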

[4] = qHTS of pediatric cancer cell lines to identify multiple opportunities for drug repurposing: Primary screen for SJ-GBM2 cells (AID 1347091);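 note: plate controls were DMSO neutral control for no effect and bortezomib for full effect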
Procedure, shortened: as §1

[5] = qHTS of pediatric cancer cell lines to identify multiple opportunities for drug repurposing: Primary screen for A673 cells (AID 1347092); note: % is set by controls: 0 for no effect and ±100 for the full control effect; nearly all actives have a fitted effect of over 45% in size
Procedure, shortened: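 Luminescence from CellTiter-Glo, taken after 15 min at room temperature, served as the proxy for metabolically active cells following 48 h treatment. Both potency and efficacy were taken from curves fitted to the titration data.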

[6] = qHTS of pediatric cancer cell lines to identify multiple opportunities for drug repurposing: Primary screen for SK-N-MC cells (AID 1347093);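 note: series mostly up to about 46 µM; plate controls were DMSO neutral control for no effect and bortezomib for full effect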
Procedure, shortened: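 Metabolically active cells were quantified by ATP-dependent luminescence (CellTiter-Glo, 15 min at room temperature) following 48 h treatment. Cells had been plated at 500-1,000 per well and settled for 5 h beforehand.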

[7] = qHTS of pediatric cancer cell lines to identify multiple opportunities for drug repurposing: Primary screen for BT-37 cells (AID 1347094);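 note: series mostly up to about 57 µM; plate controls were DMSO for no effect and bortezomib for full effect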
Procedure, shortened: (§2)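 Primary screen of approved and investigational compounds on cells in growth media at 37 degrees C, 5% CO2. MIPE set at 11-point and NPC set at 8-point dilutions; viability scored by ATP-based luminescence at 48 hours.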

[8] = qHTS of pediatric cancer cell lines to identify multiple opportunities for drug repurposing: Primary screen for NB-EBc1 cells (AID 1347095);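 note: plate controls were DMSO neutral control for no effect and bortezomib for full effect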
Procedure, shortened: as §2

[9] = qHTS of pediatric cancer cell lines to identify multiple opportunities for drug repurposing: Primary screen for U-2 OS cells (AID 1347096);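 note: plate controls were DMSO wells for no effect and bortezomib positive control wells for full effect; nearly all actives have a fitted effect of over 50% in size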
Procedure, shortened: (§3)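 Cells (500-1,000/well) rested 5 h, then received compounds for 48 h; metabolically active cells were measured by CellTiter-Glo luminescence. Final concentrations spanned up to 46 µM (MIPE, 11-point) or 0.59 nM-46 µM (NPC, 8-point) in primary screens, 11-point in follow-ups.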

[10] = qHTS of pediatric cancer cell lines to identify multiple opportunities for drug repurposing: Primary screen for Saos-2 cells (AID 1347097); note: % is set by controls: 0 for no effect and ±100 for the full control effect; nearly all actives have a fitted effect of over 40% in size
Procedure, shortened: as §2

[11] = qHTS of pediatric cancer cell lines to identify multiple opportunities for drug repurposing: Primary screen for SK-N-SH cells (AID 1347098); note: % is set by controls: 0 for no effect and ±100 for the full control effect; nearly all actives have a fitted effect of over 65% in size
Procedure, shortened: as §3

[12] = qHTS of pediatric cancer cell lines to identify multiple opportunities for drug repurposing: Primary screen for NB1643 cells (AID 1347099);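 note: plate controls were DMSO neutral control for no effect and bortezomib positive control for full effect; nearly all actives have a fitted effect of over 50% in size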
Procedure, shortened: as §2

[13] = qHTS of pediatric cancer cell lines to identify multiple opportunities for drug repurposing: Primary screen for LAN-5 cells (AID 1347100);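 note: plate controls were DMSO neutral control for no effect and bortezomib positive control for full effect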
Procedure, shortened: as §3

[14] = qHTS of pediatric cancer cell lines to identify multiple opportunities for drug repurposing: Primary screen for BT-12 cells (AID 1347101);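 note: plate controls were DMSO for no effect and bortezomib positive control for full effect; nearly all actives have a fitted effect of over 25% in size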
Procedure, shortened: as §3

[15] = qHTS of pediatric cancer cell lines to identify multiple opportunities for drug repurposing: Primary screen for Rh18 cells (AID 1347102); note: % is set by controls: 0 for no effect and ±100 for the full control effect; nearly all actives have a fitted effect of over 65% in size
Procedure, shortened: as §3

[16] = qHTS of pediatric cancer cell lines to identify multiple opportunities for drug repurposing: Primary screen for OHS-50 cells (AID 1347103);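 note: plate controls were DMSO neutral control for no effect and bortezomib positive control for full effect; nearly all actives have a fitted effect of over 40% in size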
Procedure, shortened: as §3

CC(C)NCCCC1(C(N)=O)c2ccccc2-c2ccccc21
inactive: Potency [1] | Potency [2] | Potency [3] | Potency [4] | Potency [5] | Potency [6] | Potency [7] | Potency [8] | Potency [9] | Potency [10] | Potency [11] | Potency [12] | Potency [13] | Potency [14] | Potency [15] | Potency [16]

O=C1CC(c2ccc(Cl)cc2)CC(=O)N1
inactive: Potency [1] | Potency [2] | Potency [3] | Potency [4] | Potency [5] | Potency [6] | Potency [7] | Potency [8] | Potency [9] | Potency [10] | Potency [11] | Potency [12] | Potency [13] | Potency [14] | Potency [15] | Potency [16]

Cc1cccc(C)c1NC(=O)c1cc(S(N)(=O)=O)c(Cl)cc1O
inactive: Potency [1] | Potency [2] | Potency [3] | Potency [4] | Potency [5] | Potency [6] | Potency [7] | Potency [8] | Potency [9] | Potency [10] | Potency [11] | Potency [12] | Potency [13] | Potency [14] | Potency [15] | Potency [16]

CCS(=O)(=O)c1ccc(OC)c(C(=O)OC)c1
inactive: Potency [1] | Potency [2] | Potency [3] | Potency [4] | Potency [5] | Potency [6] | Potency [7] | Potency [8] | Potency [9] | Potency [10] | Potency [11] | Potency [12] | Potency [13] | Potency [14] | Potency [15] | Potency [16]

CO[C@]1(NC(=O)CSC(F)F)C(=O)N2C(C(=O)O)=C(CSc3nnnn3CCO)CO[C@H]21
inactive: Potency [1] | Potency [2] | Potency [3] | Potency [4] | Potency [5] | Potency [6] | Potency [7] | Potency [8] | Potency [9] | Potency [10] | Potency [11] | Potency [12] | Potency [13] | Potency [14] | Potency [15] | Potency [16]

C[C@H]1NCc2cc(-c3ccc4c(=O)c(C(=O)O)cn(C5CC5)c4c3OC(F)F)ccc21
inactive: Potency [1] | Potency [2] | Potency [3] | Potency [4] | Potency [5] | Potency [6] | Potency [7] | Potency [8] | Potency [9] | Potency [10] | Potency [11] | Potency [12] | Potency [13] | Potency [14] | Potency [15] | Potency [16]

COC(=O)c1cc(Cl)ccc1OC
inactive: Potency [1] | Potency [2] | Potency [3] | Potency [4] | Potency [5] | Potency [6] | Potency [7] | Potency [8] | Potency [9] | Potency [10] | Potency [11] | Potency [12] | Potency [13] | Potency [14] | Potency [15] | Potency [16]

Cc1ccc(O)cc1
inactive: Potency [1] | Potency [2] | Potency [3] | Potency [4] | Potency [5] | Potency [6] | Potency [7] | Potency [8] | Potency [9] | Potency [10] | Potency [11] | Potency [12] | Potency [13] | Potency [14] | Potency [15] | Potency [16]

O=C(O)CCC(=O)OC[C@@H](NC(=O)C(Cl)Cl)[C@H](O)c1ccc([N+](=O)[O-])cc1
inactive: Potency [1] | Potency [2] | Potency [3] | Potency [4] | Potency [5] | Potency [6] | Potency [7] | Potency [8] | Potency [9] | Potency [10] | Potency [11] | Potency [12] | Potency [13] | Potency [14] | Potency [15] | Potency [16]

CO/N=C(\C(=O)O)c1csc(NC(=O)CCl)n1
inactive: Potency [1] | Potency [2] | Potency [3] | Potency [4] | Potency [5] | Potency [6] | Potency [7] | Potency [8] | Potency [9] | Potency [10] | Potency [11] | Potency [12] | Potency [13] | Potency [14] | Potency [15] | Potency [16]

CN1Cc2cc(C(=O)N3CCC(C4CCNCC4)CC3)ccc2NC(CC(=O)O)C1=O (stereo not given)
inactive: Potency [1] | Potency [2] | Potency [3] | Potency [4] | Potency [5] | Potency [6] | Potency [7] | Potency [8] | Potency [9] | Potency [10] | Potency [11] | Potency [12] | Potency [13] | Potency [14] | Potency [15] | Potency [16]

Nc1c(I)cc(I)c(C(=O)N(CCC(=O)O)c2ccccc2)c1I
inactive: Potency [1] | Potency [2] | Potency [3] | Potency [4] | Potency [5] | Potency [6] | Potency [7] | Potency [8] | Potency [9] | Potency [10] | Potency [11] | Potency [12] | Potency [13] | Potency [14] | Potency [15] | Potency [16]

O=C(O)Cc1ccccc1Oc1ccc(Cl)cc1Cl
inactive: Potency [1] | Potency [2] | Potency [3] | Potency [4] | Potency [5] | Potency [6] | Potency [7] | Potency [8] | Potency [9] | Potency [10] | Potency [11] | Potency [12] | Potency [13] | Potency [14] | Potency [15] | Potency [16]

CC1CN(c2cc3c(cc2F)c(=O)c(C(=O)O)cn3-c2ccc(F)cc2F)CCN1 (stereo not given)
inactive: activity change, negative = inhibition [1] -15.5% [at 4.81 µM] | activity change, negative = cytotoxic [2] -4% [at 4.81 µM] | activity change, negative = cytotoxic [3] 0.682% [at 4.84 µM] | activity change, negative = cytotoxic [4] 78.3% [at 4.84 µM] | activity change, negative = cytotoxic [5] -9.43% [at 4.84 µM] | activity change, negative = cytotoxic [6] 32.9% [at 4.84 µM] | activity change, negative = cytotoxic [7] 1.04% [at 6.03 µM] | activity change, negative = cytotoxic [8] 50.8% [at 4.84 µM] | activity change, negative = cytotoxic [9] -4.99% [at 4.84 µM] | activity change, negative = cytotoxic [10] 39.6% [at 4.84 µM] | activity change, negative = cytotoxic [11] -4.88% [at 6 µM] | activity change, negative = cytotoxic [12] -5.39% [at 4.84 µM] | activity change, negative = cytotoxic [13] 1.81% [at 4.84 µM] | activity change, negative = cytotoxic [14] -6.89% [at 6.03 µM] | activity change, negative = cytotoxic [16] 83% [at 6.18 µM]

CN(C)C(=O)CNC(=O)Cc1ccccc1
inactive: Potency [1] | Potency [2] | Potency [3] | Potency [4] | Potency [5] | Potency [6] | Potency [7] | Potency [8] | Potency [9] | Potency [10] | Potency [11] | Potency [12] | Potency [13] | Potency [14] | Potency [16]

CCOC(=O)c1ccc(OCCN2C[C@H](O)[C@@H](O)[C@H](O)[C@H]2CO)cc1
inactive: Potency [1] | Potency [2] | Potency [3] | Potency [4] | Potency [5] | Potency [6] | Potency [7] | Potency [8] | Potency [9] | Potency [11] | Potency [12] | Potency [13] | Potency [14] | Potency [15] | Potency [16]

O=P(O)(O)OCC(O)CO (stereo not given)
inactive: Potency [1] | Potency [2] | Potency [3] | Potency [4] | Potency [5] | Potency [6] | Potency [7] | Potency [8] | Potency [9] | Potency [10] | Potency [11] | Potency [12] | Potency [13] | Potency [14] | Potency [16]

Cc1[nH]cnc1-c1ccc(Cl)cc1
inactive: Potency [1] | Potency [2] | Potency [3] | Potency [4] | Potency [5] | Potency [6] | Potency [7] | Potency [8] | Potency [9] | Potency [10] | Potency [12] | Potency [13] | Potency [14] | Potency [15] | Potency [16]

CCNC(=O)NCCCOc1cccc(CN2CCCCC2)c1
inactive: Potency [1] | Potency [2] | Potency [3] | Potency [4] | Potency [5] | Potency [6] | Potency [7] | Potency [8] | Potency [9] | Potency [10] | Potency [11] | Potency [12] | Potency [14] | Potency [15] | Potency [16]

Nc1ncnc2nc[nH]c12
inactive: Potency [1] | Potency [2] | Potency [3] | Potency [4] | Potency [5] | Potency [6] | Potency [7] | Potency [8] | Potency [9] | Potency [11] | Potency [12] | Potency [13] | Potency [14] | Potency [15]

O=C(O)CCCC[C@@H]1SC[C@@H]2NC(=O)N[C@@H]21
inactive: Potency [1] | Potency [2] | Potency [3] | Potency [4] | Potency [5] | Potency [6] | Potency [7] | Potency [8] | Potency [9] | Potency [11] | Potency [12] | Potency [13] | Potency [14] | Potency [15]

Cc1ccc(C(=O)C(=O)O)cc1C
inactive: Potency [1] | Potency [2] | Potency [3] | Potency [4] | Potency [5] | Potency [6] | Potency [7] | Potency [8] | Potency [9] | Potency [11] | Potency [12] | Potency [13] | Potency [14] | Potency [15] | Potency [16]

Cc1nc2n(c(=O)c1CCN1CCC(C(=O)c3ccc(F)cc3)CC1)CCS2
inactive: Potency [1] | Potency [2] | Potency [3] | Potency [4] | Potency [5] | Potency [6] | Potency [7] | Potency [8] | Potency [9] | Potency [10] | Potency [11] | Potency [12] | Potency [13] | Potency [15]
